Experimental data from PubChem BioAssay.
Activity calls are given as the source filed them.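 The calls were made as follows, unless noted: active = compounds lowering colon cancer cell viability after pretreatment blocking the GSK3B kinase; inactive = the rest.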

Assays:
[1] = Wnt pathway potentiators raising nuclear beta-catenin – imaging, WNT3A-conditioned medium, mouse C2C12, NPC library, primary screen (AID 1117326; in the data active = nuclear beta-catenin stimulation mostly above about 4.2%, no sharp cut-off; inactive = mostly below about 10%; also: reference of the scale not given here); details: stronger effect = higher value
[2] = stimulators of insulin release from INS-1E, primary screen, cell-based, 5 mM glucose, NPC library (AID 1117329;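 active = compound raises insulin release from rat beta cells at 5 mM glucose, no numeric limit stated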; also: reference of the scale not given here); details: rat INS-1E insulin secretion, at 10 µM, stronger effect = higher value
[3] = growth inhibition of GSK3B-pretreated HCT116 cells – cell-based, CellTiter-Glo, 0.2 to 20 µM (AID 1117336); details: HCT116 viability after GSK3B inhibitor, at 20 µM, stronger effect = higher value
[4] = inhibition of endothelial tube formation, primary screen, imaging, VEGF stimulated, CD31 staining, tube area, NPC library (AID 1117340;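 active = compound that reduces growth-factor-driven endothelial tube area in a mixed cell culture, no cutoff stated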); details: VEGF-stimulated ADSC/ECFC co-culture, at 10 µM, stronger effect = higher value
[5] = GLP1 release stimulators, primary, NCI-H716, NPC library (AID 1117341;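 active = compound raises GLP1 secretion from the human gut endocrine cells, with no numeric limit stated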; also: reference of the scale not given here); details: NCI-H716 cells, at 10 µM, stronger effect = higher value
[6] = HCT116 colon cancer cell growth inhibition, primary screen, CellTiter-Glo luminescence, NPC library (AID 1117342;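 active = compounds that lower survival of HCT116 colon cancer cells in the luminescence readout, no numeric limit stated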); details: at 20 µM (top of the series)
[7] = reduced SW480 viability measured with CellTiter-Glo, NPC library, primary (AID 1117343;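 active = compounds that lower viability of the colon cancer cells in the luminescence readout, with no numeric limit stated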); details: CellTiter-Glo luminescence; at 20 µM (top of the series)
[8] = NPC library primary testing for decreased DLD-1 cell viability via CellTiter-Glo (AID 1117346;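 active = compounds that lower survival of DLD-1 colon cancer cells in the luminescence readout, no cutoff given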); details: DLD-1 viability, CellTiter-Glo luminescence; at 20 µM (top of the series)

SMILES | nuclear beta-catenin stimulation ([1]; at 10 µM) | nuclear beta-catenin stimulation ([1]; stimulation, at 2 µM) [%] | insulin secretion stimulation [2] | viability decrease [3] | tube area decrease [4] | GLP1 secretion stimulation [5] | inhibition of viability [6] | viability decrease (inhibition) [7] | viability decrease (inhibition) [8]
CC(=O)O[C@H]1C[C@H](O[C@H]2[C@@H](O)C[C@H](O[C@@H]3[C@@H](O)C[C@H](O[C@H]4CC[C@@]5(C)[C@H](CC[C@@H]6[C@H]5C[C@@H](O)[C@]5(C)[C@@H](C7=CC(=O)OC7)CC[C@]65O)C4)O[C@@H]3C)O[C@@H]2C)O[C@H](C)[C@H]1O[C@@H]1O[C@H](CO)[C@@H](O)[C@H](O)[C@@H]1O | 1.6% (inactive) | 0.9 | 0.8% (inactive) | 73.3% (active) | 108% (active) | -0.9% (inactive) | 46.8% (active) | 54.2% (active) | 55.1% (active)
O=c1oc2ccccc2c(O)c1C(CC(O)c1ccc(-c2ccc(Br)cc2)cc1)c1ccccc1 (stereo not drawn) | 8.3% (inactive) | 2.6 | 3.6% (inactive) | 100% (active) | 2.4% (inactive) | 23.9% (active) | 101% (active) | 122% (active) | 103% (active)
O=C(CCl)c1ccc(Cl)cc1Cl | 3.3% (active) | 45.6 | 4.4% (inactive) | 66.2% (active) | 104% (active) | -6.4% (inactive) | 88.3% (active) | 91.8% (active) | 64.8% (active)
Oc1ccc(Cl)cc1Cc1ccccc1 | 0.2% (inactive) | 0.1 | 0.7% (inactive) | 38.4% (inactive) | 4.6% (inactive) | 38% (active) | -2.2% (inactive) | 118% (active) | 85.4% (active)
C=CCOC(Cn1ccnc1)c1ccc(Cl)cc1Cl (stereo not drawn) | 4.9% (inactive) | 2.5 | 6.1% (inactive) | -54.8% (inactive) | 6.3% (inactive) | 0.8% (inactive) | 58.1% (active) | 96.7% (active) | 30.1% (inactive)
CC(C)(C)NCC(O)c1cc(Cl)c(N)c(C(F)(F)F)c1 (stereo not drawn) | 0.4% (inactive) | 1 | -1.6% (inactive) | -16.8% (inactive) | -0.3% (inactive) | -2.3% (inactive) | 10.6% (inactive) | 5.9% (inactive) | -1.7% (inactive)
O=C1OC(CCN2CCCCC2)OC1(c1ccccc1)c1ccccc1 (stereo not drawn) | 15% (inactive) | 0.5 | 5.9% (inactive) | 0.7% (inactive) | 6% (inactive) | 4.4% (inactive) | 1.1% (inactive) | 15% (inactive) | 92.8% (active)
